Compounds with a hit are over-represented: about 12% of the library has one in this group of screens.
PI5P4Ka inh = inhibitors of human PI5P4K alpha. P48426. PI5P4Kalpha enzyme, ADP-Glo luminescence, 60 min; hits give low values. max response, %. 1.2% of 330,000 active; active = max response of -50% or lower; inconclusive = between -30% and -50%; inactive = -30% or higher; note: value at the top dose of about 77 µM; % is set by controls: 0 for no effect and ±100 for the full control effect
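Single end-point luminescence (ADP-Glo) quantified ADP from PI5P4Kalpha turnover; ATP 5 microM final, 1 h at RT, 0.1% CHAPS and 0.28 mM EGTA in HEPES pH 7.4.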
JMJD2A Tudor inh = JMJD2A Tudor domain (human) inhibition; O75164; AlphaScreen JMJD2A-Tudor / H3K4me3 peptide binding; Potency, µM (doses to about 114 µM), for inactives: top-dose activity change, negative = inhibition, hits mostly inhibitors; 4.4% of 390,000 active; AID 504339; note: potency is the fitted concentration of half-maximal effect; % is set by controls: 0 for no effect and ±100 for the full control effect; nearly all actives have a fitted effect of over 50% in size
HP1b binding inh = blocks HP1-beta chromodomain binding to methylated histone tails; P83916; AlphaScreen HP1-beta / biotin-H3K9me3 peptide binding; Potency, µM (top dose mostly 114 µM), for inactives: at the highest dose activity change, negative = inhibition, most hits filed as inhibitors; 0.56% of 390,000 active; note: potency is the fitted concentration of half-maximal effect; nearly all actives have a fitted effect of over 70% in size
Target sequence (P83916 whole entry, looked up): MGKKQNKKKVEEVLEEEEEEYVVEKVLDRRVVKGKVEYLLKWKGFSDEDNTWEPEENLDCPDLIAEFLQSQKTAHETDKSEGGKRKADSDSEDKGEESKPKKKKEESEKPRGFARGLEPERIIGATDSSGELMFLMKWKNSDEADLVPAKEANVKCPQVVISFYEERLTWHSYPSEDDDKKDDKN
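HP1-beta protein (50 nM final) preincubated 30 min at room temperature with biotinylated H3(1-18)K9me3 peptide (50 nM) in PBS pH 7.4, 0.01% Tween-20, then compound added for 30 min. AlphaScreen streptavidin donor/nickel chelate acceptor beads (10 ug/mL final), 30 min dark, luminescence read.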
G9a inh = blocks human histone lysine methyltransferase G9a | 8.8% of 350,000 active | G9a H3K9 monomethylation, AlphaScreen, 2 h | Potency, µM (doses to about 102 µM), for the others: at the top dose activity, negative = inhibition, most hits filed as inhibitors | AID 504332; note: potency is the fitted concentration of half-maximal effect; % is set by controls: 0 for no effect and ±100 for the full control effect; nearly all actives have a fitted effect of over 75% in size
Target sequence (Q96KQ7 913-1193 limits assumed): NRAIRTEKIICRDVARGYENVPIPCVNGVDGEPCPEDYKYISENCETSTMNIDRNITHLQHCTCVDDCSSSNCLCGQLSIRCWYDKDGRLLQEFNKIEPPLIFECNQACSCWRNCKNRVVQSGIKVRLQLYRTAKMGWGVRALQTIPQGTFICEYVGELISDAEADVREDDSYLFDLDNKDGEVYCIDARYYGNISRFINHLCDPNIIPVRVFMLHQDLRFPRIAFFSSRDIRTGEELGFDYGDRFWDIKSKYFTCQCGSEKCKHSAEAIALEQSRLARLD
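Compounds were preincubated with 20 nM G9a for 15 min, after which biotinylated H3K9 peptide (500 nM) and SAM (20 uM) started a 2 h room-temperature reaction. Monomethylated product was quantified by antibody-based AlphaScreen chemiluminescence.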
PLK1 PBD block = inhibitors of human PLK1 polo-box domain binding. P53350. Potency, µM, inactives show max response, negative = inhibition, actives largely listed as inhibitors. AID 720504. 2.8% of 360,000 active. Plk1 PBD binding of FITC phosphopeptide, fluorescence polarization; note: potency is the fitted concentration of half-maximal effect; series mostly up to about 57 µM; % is set by controls: 0 for no effect and ±100 for the full control effect; nearly all actives have a fitted effect of over 65% in size
BAZ2B block = blocks human BAZ2B | Q9UIF8 | AlphaScreen BAZ2B-H3K14Ac peptide displacement | Potency, µM (series often up to 114 µM), inactives show at the highest dose activity change, negative = inhibition, usual class: inhibitors | 4.4% of 360,000 active; note: potency is the fitted concentration of half-maximal effect; % is set by controls: 0 for no effect and ±100 for the full control effect; nearly all actives have a fitted effect of over 60% in size
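AlphaScreen displacement: compounds (up to 110uM) incubated 30 min at room temperature with a preformed 50 nM BAZ2B/50 nM biotinylated H3K14Ac peptide complex in PBS pH 7.4 with Tween-20. Donor and acceptor beads at 10 ug/mL final added, 20 min light-protected before reading.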
Active calls of the source: *; ? = inconclusive; / = no result shown; [ ] = remark or other dose. Unless noted, calls come from the whole dose curve; as a rule, active = well fitted curve in the direction sought with a large enough effect; inconclusive = small, poorly fitted or top-dose-only effect, or another doubt; inactive = no such curve, though single readings can be large; an effect the other way counts as inactive or inconclusive.

SMILES	PI5P4Ka inh	JMJD2A Tudor inh	HP1b binding inh	G9a inh	PLK1 PBD block	BAZ2B block
Cc1cn(C2CC(O)C(CO)O2)c(=O)n(Cc2ccccc2)c1=O (stereo not drawn)	0.0	-6.2%	43.5%	/	0.4%	/
Nc1ccc2nc(CCc3ccccc3)[nH]c2c1	-14.0	?	-6.2%	7.94µM*	5.6%	?
O=C1c2oc3ccc(F)cc3c(=O)c2C(c2cccc([N+](=O)[O-])c2)N1CCCN1CCOCC1 (stereo not drawn)	/	-11.9%	13.4%	-32.1%[59 µM]	/	-1.3%
CC(C)CC(=O)N1CCN(Cc2ccc(Br)cc2)CC1	-4.5	20µM*	?	31.6µM*	7.6%	-32.2%
CCc1nnc(N/N=C/c2cc(Br)c(O)cc2O)n1N	-69.0*	79.4µM*	41.0%	50.1µM*	-25.7%	50.1µM*
COc1ccc(N2C(=O)CC(Sc3ncccc3C(=O)O)C2=O)cc1 (stereo not drawn)	/	-1.1%	42.7%	?	-3.5%	1.5%
O=C(OCCN1CCOCC1)c1ccccc1	-1.3	?	-4.9%	-6.7%	23.8µM*	-1.9%
COc1ccc(Nc2nc(NCc3ccco3)nc(N/N=C/c3ccccc3)n2)cc1	-11.4	?	3.7%	?	-2.1%	79.4µM*
CCOc1ccc(C2Nc3cccc4cccc(c34)N2)cc1OC	-0.3	?	50.1µM*	10µM*	-20.4%	-38.7%
CCOC(=O)c1[nH]cnc1C(=O)Nc1ccc([N+](=O)[O-])cc1	-18.5	?	14.4%	79.4µM*	-0.6%	?
CC(NC(=O)c1ccc(CS(C)(=O)=O)cc1)C1CC2CCC1C2 (stereo not drawn)	2.7	-7.0%	11.6%	7.9%	-6.8%	2.3%
CN(C)C(=S)c1ccc(N(C)C)cc1	-7.3	-21.8%	?	7.94µM*	26.7µM*	?
Cc1cccc(N2C(=O)N(Cc3cccc(C#N)c3)c3ccccc3S2(=O)=O)c1	/	-11.7%	20.0%	8.1%[59 µM]	/	-6.0%
CCc1cccc(OCC(=O)N(C)CC(=O)Nc2cccc(F)c2)c1	10.0	-9.7%	18.5%	50.1µM*	2.6%	9.3%
O=C(CCC1N=C2c3ccccc3N=C(SCC(=O)Nc3ccccc3F)N2C1=O)NCc1ccccc1 (stereo not drawn)	/	-16.4%	16.5%	-1.2%[59 µM]	/	-0.3%
N#CN=c1snc(-c2ccccc2)n1-c1ccc(Br)cc1	/	-20.0%[57.1 µM]	22.6%[57 µM]	/	/	/
COc1ccc(Cc2nn3c(Cn4nnc5ccccc54)nnc3s2)cc1	?	89.1µM*	?	1.58µM*	21.2µM*	-38.4%
Nc1nc(=S)ss1	-16.7	-9.7%	?	/	23.8µM*	/
CCN(CC)S(=O)(=O)c1ccc2c(c1)nc(SCC(=O)N1CCOCC1)n2-c1ccccc1OC	-1.4	-10.8%	9.9%	31.6µM*	-0.6%	?
CC1(C(=O)NCCc2c[nH]c3ccccc23)CCN1CC1CCCCC1 (stereo not drawn)	1.2	/	/	/	1.5%	/
CN(Cc1ccc(C(C)(C)C)cc1)C(=O)Cc1ccc(S(=O)(=O)N2CCOCC2)s1	5.3	-31.6%	24.6%	4.1%[12.7 µM]	-6.2%	2.0%
CCCc1ccc(/C=C2\C(=O)c3ccccc3C(O)=C2C(=O)OCC)cc1	/	/	/	5.62µM*	/	20µM*
CSc1nnc(-c2ccccc2)c(-c2ccccc2)n1	-2.5	22.7%	45.6%	64.6%[59 µM]	-11.9%	-1.1%
Cc1cc(C=O)c(C)n1-c1ccc(NC2CCCC2)c([N+](=O)[O-])c1	8.8	20µM*	31.6µM*	-13.8%	3.3%	-11.0%
COCCCNC(=O)CCC(=O)N1Cc2ccccc2Oc2ncccc21	/	4.9%	40.9%	2.0%[59 µM]	/	10.8%[57.1 µM]
SMILES	PI5P4Ka inh	JMJD2A Tudor inh	HP1b binding inh	G9a inh	PLK1 PBD block	BAZ2B block
Cc1ccc(Cc2c(-c3ccccc3)nc3c(Cl)cc(C(F)(F)F)cn23)cc1	0.3	/	/	/	-8.1%	/
CC(C)c1ccccc1OCCCN1CCCC1	-2.3	31.6µM*	?	39.8µM*	3.0%	?
COCCn1nnnc1C(c1cccc(C#N)c1)N1CCCCCC1 (stereo not drawn)	/	-17.6%	26.8%	44.7µM*	-3.4%	?
Cc1ccc(NC(=O)C2(c3ccccc3)CCOCC2)cc1	?	50.1µM*	-5.8%	7.1%	26.7µM*	-9.3%
Cc1ccc(CNC(=O)c2ccc(S(=O)(=O)N3CCCCC3)cc2)cc1	9.0	-21.4%	22.2%	-6.3%	-5.8%	4.9%
O=C(CSc1nc2ccccc2c(=O)n1-c1ccccc1)N1CCCC1	-1.7	-2.4%	32.4%	50.1µM*	-7.2%	-15.4%
Cc1ccc(CNC(=O)CC[C@H]2O[C@@H](n3cc(C)c(=O)[nH]c3=O)C[C@@H]2O)o1	-3.3	/	/	/	1.1%	/
COC1C=COC2(C)Oc3c(C)c(O)c4c(O)c(c(CN5CCN(C)CC5)c(O)c4c3C2=O)NC(=O)C(C)=CC=CC(C)C(O)C(C)C(O)C(C)C(OC(C)=O)C1C (stereo not drawn)	-1.5	?	?	/	-18.2%	/
Cc1cccc(C)c1-n1c(C)cc(/C=N\Nc2ccc([N+](=O)[O-])cn2)c1C	-0.4	28.2µM*	-23.1%	?	5.7%	-13.1%
CCc1ccc(NC(=O)Nc2cccs2)cc1	-17.0	-19.0%	8.7%	10µM*	-19.4%	?
O=C(Nc1ccc(C(=O)OC2CCCCC2)cc1)c1ccncc1	13.5	-23.3%	23.4%	/	-21.5%	-10.0%
CNc1ccccc1C(C)(C)c1cc(-c2cc(C)cc(C)c2)no1	21.7	-0.7%	23.3%	6.7%[59 µM]	-2.5%	-32.6%
O=C(Cc1csc(NC(=O)Nc2ccc(Cl)cc2)n1)NCc1ccccn1	-30.0	-20.7%	18.9%	44.7µM*	-4.6%	-7.6%
Cc1ccc(OCCNC(=O)CNC(=O)c2ccc(Cl)c([N+](=O)[O-])c2)cc1	5.8	-22.9%	10.6%	/	-7.7%	/
Cc1ccc(C(C2=C(O)CC(C)(C)CC2=O)C2C(=O)CC(C)(C)CC2=O)o1 (stereo not drawn)	-11.4	-8.0%	61.5%	25.1µM*	5.97µM*	-30.7%
CN(C)CCCn1c(=S)[nH]c2ccccc2c1=O	-0.1	0.0%	4.0%	50.1µM*	-25.4%	-4.8%
C=CCn1c(CCC(O)COCCC)n[nH]c1=S (stereo not drawn)	-6.1	22.4µM*	25.8%	-33.9%	-9.1%	-27.2%

Screening data (PubChem BioAssay)
